# Data published in PubChem BioAssay.
# Results filed as inconclusive are left out. For some assays here: Measured potencies and affinities stand elsewhere. Active and inactive are the calls of the source. Unless noted, no rule for the calls is given here.
# Legend:
# [1] = P. berghei load reduction in hepatocytes – cell-based, HepG2, luciferase luminescence, HepG2 viability, primary screen (AID 624349; in the data active = parasite load remaining mostly below about 12%, no sharp cut-off; inactive = mostly above about 10%;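 also: 100% = mean of DMSO negative control wells on the same plate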); settings: P. berghei liver stage in HepG2, luciferase luminescence, concentration not given here; parasite load remaining: stronger effect = lower value; viability: measured here: HepG2 viability without parasites
# [2] = tested on: Hepatitis C virus NS3 helicase; assay: blockers of NS3h binding to ssDNA – biochemical, fluorescence polarization, LOPAC1280 library, primary screen (AID 687035; in the data active = inhibition above about 37%); settings: Purified HCV NS3 helicase, Cy5-dT15 ssDNA binding fluorescence polarization; stronger effect = higher value; concentration not given here
# [3] = compounds altering Cy5-DNA-NS3h complex signal – biochemical, LOPAC1280, artefact control for HCV NS3 helicase inhibitor project (AID 687037); settings: Cy5-DNA-NS3h complex fluorescence interference counterscreen
# [4] = molecular target: 6-phosphogluconate dehydrogenase, decarboxylating (Homo sapiens) (UniProt P52209); assay: inhibition of human phosphogluconate dehydrogenase – biochemical, recombinant enzyme, NADPH absorbance, primary screen (AID 1159550;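 active = at least 20% inhibition of 6-phosphogluconate dehydrogenase activity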); settings: recombinant 6PGD, NADPH absorbance 341 nm; at 10 µM; stronger effect = higher value
# 6-phosphogluconate dehydrogenase, decarboxylating (Homo sapiens), sequence (P52209 whole entry, looked up): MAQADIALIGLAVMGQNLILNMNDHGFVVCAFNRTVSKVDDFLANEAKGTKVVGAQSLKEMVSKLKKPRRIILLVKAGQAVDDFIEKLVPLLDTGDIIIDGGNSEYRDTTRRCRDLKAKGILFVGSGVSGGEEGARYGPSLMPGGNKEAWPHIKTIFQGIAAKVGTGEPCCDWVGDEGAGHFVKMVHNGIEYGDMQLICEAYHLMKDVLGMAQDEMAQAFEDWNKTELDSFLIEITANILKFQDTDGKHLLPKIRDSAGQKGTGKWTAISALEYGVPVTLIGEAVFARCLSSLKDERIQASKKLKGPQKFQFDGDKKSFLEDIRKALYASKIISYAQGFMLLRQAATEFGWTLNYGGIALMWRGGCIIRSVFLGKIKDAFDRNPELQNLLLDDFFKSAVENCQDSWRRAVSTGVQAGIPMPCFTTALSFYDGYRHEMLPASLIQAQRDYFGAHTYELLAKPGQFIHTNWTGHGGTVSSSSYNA
# [5] = tested on: Aerobactin synthetase IucA (Klebsiella pneumoniae hvKP1); assay: IucA enzyme inhibition, primary screen, biochemical, Spectrum library (AID 1346200); settings: malachite green pyrophosphate, A620, at 8 µM, stronger effect = lower value;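 also: 100% = wells without compound and 0% = wells lacking enzyme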
# [6] = viability loss with induced miR-34 in A549 – imaging, A549 dox-inducible miR-34, nuclei and caspase counts, primary screen (AID 1347080;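 active = compounds whose cell count with miR-34 switched on is under 0.7 times the count with it off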); settings: A549 miR-34 inducible, Hoechst nuclei count, 48 h
# [7] = blockers of cellular phospholipid synthesis – cell-based, LOPAC library, screen 4, primary screen (AID 1347384); settings: animal cells, phospholipid biosynthesis inhibition screen; at 10 µM
# [8] = galactose survival enhancers in mitochondrial complex I cybrids – cell-based, galactose medium, ATP luminescence, primary screen (AID 1645843;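 active = z-score of at least 1.8 in each of two replicates, scored against plate mean and spread of sample wells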;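 also: positive z means more ATP and so rescue of galactose-driven cybrid death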); settings: complex I mutant cybrid cells, 72 h, stronger effect = higher value
# [9] = molecular target: Mitogen-activated protein kinase 7 (Homo sapiens) (UniProt Q13164); assay: Gal4-ERK5 driven luciferase induction – cell-based, HTS, primary screen (AID 1508626;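 active = luciferase signal above three times the same-plate solvent-only control wells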;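 also: luciferase driven by Gal4-ERK5 fusion binding five Gal4 sites before minimal TATA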); settings: HeLa Gal4-ERK5 transactivation, 18 h, at 5 µM, stronger effect = higher value
# Mitogen-activated protein kinase 7 (Homo sapiens), sequence (Q13164 whole entry, looked up, the tested form may be a part): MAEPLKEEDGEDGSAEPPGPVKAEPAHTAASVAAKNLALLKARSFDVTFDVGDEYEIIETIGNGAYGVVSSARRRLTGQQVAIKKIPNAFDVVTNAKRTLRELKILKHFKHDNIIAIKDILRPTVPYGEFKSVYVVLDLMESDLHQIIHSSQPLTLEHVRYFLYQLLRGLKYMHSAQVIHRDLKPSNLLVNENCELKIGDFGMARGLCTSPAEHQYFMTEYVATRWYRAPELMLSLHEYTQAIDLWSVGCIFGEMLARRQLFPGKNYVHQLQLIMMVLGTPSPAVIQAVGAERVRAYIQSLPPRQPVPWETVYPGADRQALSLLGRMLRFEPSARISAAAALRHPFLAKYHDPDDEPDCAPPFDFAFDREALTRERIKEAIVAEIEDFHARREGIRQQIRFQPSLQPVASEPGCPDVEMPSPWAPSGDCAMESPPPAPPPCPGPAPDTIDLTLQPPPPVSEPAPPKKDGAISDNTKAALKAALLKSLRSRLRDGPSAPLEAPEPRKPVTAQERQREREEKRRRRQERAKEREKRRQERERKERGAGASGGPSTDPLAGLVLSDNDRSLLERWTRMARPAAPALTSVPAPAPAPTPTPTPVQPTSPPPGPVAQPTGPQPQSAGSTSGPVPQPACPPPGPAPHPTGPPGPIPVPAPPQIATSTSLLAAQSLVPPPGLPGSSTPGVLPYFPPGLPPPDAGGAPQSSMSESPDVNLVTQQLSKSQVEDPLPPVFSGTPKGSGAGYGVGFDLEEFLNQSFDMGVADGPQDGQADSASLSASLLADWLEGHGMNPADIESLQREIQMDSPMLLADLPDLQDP
# [10] = compounds altering circadian rhythm period length – cell-based, LOPAC library, luminescence reporter (AID 2774); settings: circadian reporter cells, at 7 µM, actives lie on both sides;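 also: values are relative to mean of DMSO wells on each plate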
# [11] = tested on: Aerobactin synthetase IucA (Klebsiella pneumoniae, hypervirulent); assay: biochemical IucA inhibition screen of LOPAC library by absorbance (AID 1346212); settings: IucA enzyme assay, absorbance (OD) readout; stronger effect = lower value; concentration not given here;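 also: 100% = no compound wells and 0% = no enzyme wells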
# [12] = viability loss in pontine glioma line – cell-based, SU-DIPG-XIII, MIPE4.0, CellTiter-Glo, qHTS, dose response (AID 1347061; cut-off not given, nearly all actives have AC50 up to about 37 µM;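 also: cells exposed to compound for 48 hours before readout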); settings: CellTiter-Glo ATP luminescence
# [13] = viability loss in pontine glioma line – cell-based, JHH-DIPG-1, MIPE4.0, CellTiter-Glo, qHTS, dose response (AID 1347062; cut-off not given, nearly all actives have AC50 up to about 27 µM); settings: JHH-DIPG-1 viability, CellTiter-Glo ATP luminescence
# [14] = viability loss in pontine glioma line – cell-based, SU-DIPG-IV, MIPE4.0, CellTiter-Glo, qHTS, dose response (AID 1347063; cut-off not given, nearly all actives have AC50 up to about 30 µM;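 also: compound exposure lasted 48 hours before the viability readout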); settings: CellTiter-Glo ATP luminescence
# [15] = growth inhibition of DIPG cells – cell-based, MIPE4.0 library, CellTiter-Glo luminescence, qHTS (AID 1347066; cut-off not given, nearly all actives have AC50 up to about 30 µM;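 also: cells exposed to compound for 48 hours before readout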); settings: SU-DIPG-VI viability, CellTiter-Glo ATP luminescence
# [16] = molecular target: NAD(+) hydrolase SARM1 (Homo sapiens) (UniProt Q6SZW1); assay: blocking NAD cleavage by SARM1 SAM-TIR – cell lysate, NAD-Glo luminescence (AID 1508614;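 active = compound whose remaining NAD level is above about 45 nM, limit read from the data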;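 also: higher remaining NAD means stronger inhibition of SARM1 NADase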); settings: SAM-TIR HEK293T lysate NADase, at 1 µM, stronger effect = higher value
# NAD(+) hydrolase SARM1 (Homo sapiens), sequence (Q6SZW1 whole entry, looked up): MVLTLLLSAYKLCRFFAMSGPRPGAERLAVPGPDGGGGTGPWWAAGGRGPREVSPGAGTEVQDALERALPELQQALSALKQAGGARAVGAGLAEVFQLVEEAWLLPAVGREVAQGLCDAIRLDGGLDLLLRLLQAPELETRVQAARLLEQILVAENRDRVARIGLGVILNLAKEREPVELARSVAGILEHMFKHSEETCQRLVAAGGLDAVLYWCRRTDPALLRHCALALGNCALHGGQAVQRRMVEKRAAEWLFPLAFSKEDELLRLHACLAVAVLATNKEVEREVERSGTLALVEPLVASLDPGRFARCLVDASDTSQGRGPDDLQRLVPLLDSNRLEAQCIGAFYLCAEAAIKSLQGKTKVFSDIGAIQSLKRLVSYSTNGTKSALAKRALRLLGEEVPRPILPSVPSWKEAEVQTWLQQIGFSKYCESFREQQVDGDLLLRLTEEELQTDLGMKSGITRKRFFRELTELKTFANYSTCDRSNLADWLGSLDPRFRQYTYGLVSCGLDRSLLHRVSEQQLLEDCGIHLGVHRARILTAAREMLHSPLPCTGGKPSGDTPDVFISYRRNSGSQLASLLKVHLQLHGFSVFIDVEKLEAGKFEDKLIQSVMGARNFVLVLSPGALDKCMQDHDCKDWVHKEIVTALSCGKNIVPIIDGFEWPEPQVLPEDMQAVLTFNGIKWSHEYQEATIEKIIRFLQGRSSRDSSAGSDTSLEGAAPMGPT
# [17] = blockers of polyQ-driven CASP3 activation – cell-based (AID 1583); settings: polyglutamine-induced caspase-3 activation, cell assay; stronger effect = higher value;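 tested at 10 µM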
# [18] = yeast 75Q aggregation reduction – 75Q-TubU reporter (AID 1593); settings: Yeast 75Q polyglutamine aggregation reporter
# [19] = restoration of touch response, mutant HTT neurons – whole organism, C. elegans mechanosensory neurons, N-terminal huntingtin (AID 1599); settings: C. elegans polyQ-huntingtin mechanosensory neurons, stronger effect = higher value
# [20] = blockers of cytochrome c efflux from mitochondria – biochemical, purified mitochondria (AID 1603); settings: stronger effect = lower value;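 also: mouse liver mitochondria challenged with calcium chloride; signal normalized to the plate average as 100%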
# [21] = polyglutamine aggregate formation blockers (AID 1604); settings: polyglutamine-induced protein aggregation inhibition assay; stronger effect = higher value; tested at 2.5 µM
# [22] = glutamate transport activators, MN-1 cells, MN-1 cell line (AID 1612); settings: MN-1 motor neuron cells, stronger effect = higher value;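 also: tested at 1 µM final; 0% = mean of DMSO vehicle wells on each plate; positive means more glutamate uptake than control and negative means less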
# [23] = GFP-Q80 aggregate reduction, neuronal-like cells, cell-based, NGF-treated PC12, GFPQ80 (AID 1614); settings: PC12 NGF-treated GFP-polyQ80 inclusion reduction;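 also: lower means fewer inclusions and 0 means no inclusions at all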
# [24] = 75Q-TubH aggregate inhibition, S. cerevisiae, yeast (AID 1616); settings: S. cerevisiae 75Q-TubH polyglutamine aggregation suppression; stronger effect = higher value
# [25] = MELAS cybrid and Rieske KO viability enhancers – cell-based, MELAS cybrids, Rieske KO mouse fibroblasts, CellTiter-Glo, primary screen (AID 1508586;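 active = mean z-score across replicates of 1.96 or higher in either the MELAS or the Rieske mutant cell line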;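 also: z relative to plate mean and SD of compound and empty wells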); settings: low glucose
# [26] = measured here: relative caspase fold change +Dox/-Dox
# [27] = measured here: total cells with miR-34 induction, stronger effect = lower value
# [28] = measured here: total cells without miR-34 induction
structure (smiles),measurement,setting,value
CC(C)=CCOc1c2occc2cc2ccc(=O)oc12,parasite load remaining,[1],18.8% (inactive)
same,viability,[1],92.7%
same,inhibition,[2],-2% (inactive)
same,fluorescence ratio (interference),[3],1 (inactive)
same,inhibition,[4],4.77% (inactive)
same,activity remaining,[5],108% (inactive)
same,fold change,[6]; stronger effect = lower value,1.08 (inactive)
same,fold change,[6]; [26],1.1
same,cell count,[6]; [27],8640
same,cell count,[6]; [28],8010
same,outcome,[7],inactive
same,z-score,[8],0.56 (inactive)
COc1cc([C@@H]2c3cc4c(cc3[C@H](OC(C)=O)[C@H]3COC(=O)[C@H]23)OCO4)cc(OC)c1OC,inhibition,[4],-6.91% (inactive)
same,activity remaining,[5],112% (inactive)
same,luciferase signal,[9],244 AU (active)
C[N+](C)(C)CC(=O)O,period change,[10],-0.005 h (inactive)
same,inhibition,[2],-5% (inactive)
same,fluorescence ratio (interference),[3],0.9 (inactive)
same,inhibition,[4],5.32% (inactive)
same,remaining activity,[11],106% (inactive)
same,outcome,[12],inactive
same,outcome,[13],inactive
same,outcome,[14],inactive
same,outcome,[15],inactive
same,fold change,[6]; stronger effect = lower value,1.03 (inactive)
same,fold change,[6]; [26],1.89
same,cell count,[6]; [27],9950
same,cell count,[6]; [28],9700
same,remaining NAD,[16],10 nM (inactive)
same,luciferase signal,[9],268 AU (inactive)
same,z-score,[8],0.805 (inactive)
CCCC(C)C1(CC)C(=O)NC(=O)NC1=O (stereo not given),inhibition,[17],8.8%
same,score,[18],1.08
same,rescue above control,[19],-0.14
same,cytochrome c release ratio,[20],0.79
same,inhibition of aggregation,[21],-14.3%
same,glutamate uptake change,[22],8.51%
same,inclusion score,[23],2
same,aggregation suppression score,[24],0.96
same,parasite load remaining,[1],22.1% (inactive)
same,viability,[1],103%
same,inhibition,[4],-1.31% (inactive)
same,activity remaining,[5],95.4% (inactive)
same,fold change,[6]; stronger effect = lower value,0.918 (inactive)
same,fold change,[6]; [26],2.52
same,cell count,[6]; [27],11200
same,cell count,[6]; [28],12200
same,z-score,"[25]; MELAS cybrid survival, CellTiter-Glo 48 h, stronger effect = higher value",0.13 (inactive)
same,z-score,"[25]; Rieske KO mouse fibroblast survival, CellTiter-Glo 72 h",-0.121
same,luciferase signal,[9],60 AU (inactive)
